# Screening data deposited in PubChem BioAssay by The Scripps Research Institute Molecular Screening Center.
# An excerpt weighted towards active compounds, which were near 1.8% of everything screened.
# PME-1 inh: PME-1 (human) inhibition | Q9Y570 | recombinant PME-1, FP-Rh probe fluorescence polarization | inhibition, % at 5.9 µM | hit rate 0.53% among 320,000;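 active = inhibition above the campaign mean of all compounds plus 3 SD, cut at about 26% in these data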;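 also: competitive labeling of PME-1 active site by serine hydrolase directed probe; inhibitors block probe labeling so polarization falls and inhibition rises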
# PAD4 FP inh: blocks human protein arginine deiminase 4; recombinant PAD4, RCA probe fluorescence polarization; hit rate 0.41% among 330,000; Q9UM07; inhibition, % at 6.36 µM;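 active = percent inhibition above a cutoff equal to the mean of all tested compounds plus 3 SD, cut at about 15% in these data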
# LYPLA2 inh: counter-screen for PME1 inhibitors: inhibitors of human LYPLA2; hit rate 0.38% among 320,000; O95372; inhibition, % at 5.9 µM; recombinant LYPLA2, FP-Rh probe fluorescence polarization;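 active = inhibition above the screen-wide mean plus 3 SD, limit set per campaign, cut at about 26% in these data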
# Target sequence (O95372 whole entry, looked up): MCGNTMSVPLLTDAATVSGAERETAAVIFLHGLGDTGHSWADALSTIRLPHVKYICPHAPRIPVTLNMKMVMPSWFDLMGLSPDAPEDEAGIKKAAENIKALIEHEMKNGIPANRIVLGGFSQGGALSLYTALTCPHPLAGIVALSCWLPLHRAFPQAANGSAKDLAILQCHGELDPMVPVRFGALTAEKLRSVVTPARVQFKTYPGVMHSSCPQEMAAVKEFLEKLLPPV
# Fam108B inh: Fam108B inhibition, counter-screen for RBBP9 inhibitors | recombinant Fam108B, FP-Rh probe fluorescence polarization | AID 1947 | hit rate 0.33% among 300,000 | inhibition, % at 9.51 µM;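 active = inhibition above the screen mean inhibition plus 3 SD, computed separately per campaign, cut at about 18% in these data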;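 also: inhibitors lower polarization as less probe binds the enzyme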
# GSTO1 inh: counter-screen for RBBP9 inhibitors: inhibitors of human GSTO1 | P78417 | recombinant GSTO1, activity-based probe fluorescence polarization | inhibition, % at 5.96 µM | hit rate 1.1% among 300,000;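 active = inhibition above the campaign mean inhibition plus 3 SD, cut at about 35% in these data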
# LYPLA1 inh: blocks human lysophospholipase 1, a PME1 counter-screen. inhibition, % at 5.9 µM. hit rate 0.16% among 320,000. O75608. recombinant LYPLA1, FP-Rh probe fluorescence polarization. AID 2174;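 active = inhibition above the mean of all tested compounds plus 3 SD, set per campaign, cut at about 14% in these data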;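 also: inhibitors block serine hydrolase probe labeling of LYPLA1 so polarization falls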
# Numbers stand for hits; . = inactive; / = not tested or not shown.
SMILES,PME-1 inh,PAD4 FP inh,LYPLA2 inh,Fam108B inh,GSTO1 inh,LYPLA1 inh
CN(C(=S)Nc1ccc(SC(F)F)cc1)c1ccc(O)cc1,.,.,.,.,66,.
COc1cc2c(cc1NC(=O)c1cccnc1)oc1ccccc12,28,.,.,.,.,.
CC(NC(=O)CN(c1ccccc1F)S(C)(=O)=O)c1ccccc1 (stereo unspecified),.,.,.,.,.,.
CCOC(=O)c1n[nH]n(-c2cc(Cl)cc(Cl)c2)c1=O,.,.,.,.,.,.
CC(C)[C@H]1COCCS(=O)(=O)N1Cc1ccccc1-c1ccccc1,/,.,/,/,/,/
O=C(c1ccco1)[C@@H]1[C@@H]2C(=O)N(c3ccccc3)C(=O)[C@@H]2C2c3ccccc3C=CN21 (stereo partly specified),.,.,.,.,37,.
CNc1ccc(Br)cc(C(=O)/C=C/c2ccc(OC)cc2OC)c1=O,.,.,.,.,36,.
CC1=C(C(=O)OCc2ccccc2)C(/C=C/c2ccccc2)NC(=S)N1 (stereo unspecified),.,.,49,.,.,.
Cc1ccc(S(=O)(=O)Nc2ccc3c(c2)nc(CCN2CCCC2)n3C)cc1,.,.,.,.,.,.
CC(=O)Nc1ccc(S(=O)(=O)Nc2ccc3c(c2)CCC3)cc1,.,.,.,.,35,.
CCCc1cc(=O)oc2c(C)c(OCC(=O)N3CCC(C(=O)O)(c4ccccc4)CC3)ccc12,.,.,.,.,.,.
CNc1ccc(Br)cc(C(=O)/C=C/c2ccc(Cl)cc2Cl)c1=O,.,.,.,.,35,.
Cc1ccc(N(CC(=O)NCC2CCCO2)C(=O)CCC(=O)Nc2nccs2)cc1C (stereo unspecified),.,.,.,.,.,.
CC1OC2(C)OC(=N)C1(C#N)C(C#N)(C#N)C2c1ccccc1 (stereo unspecified),.,25,.,.,.,.
COC(=O)c1cccc(NC(=O)CC2C(=O)NCCN2C(=O)Nc2ccccc2)c1 (stereo unspecified),.,.,.,.,.,.
CC1=CC2=C(OC1N(C)C)c1cccc3cccc(c13)C2=O (stereo unspecified),.,18,.,.,.,.
O=C(O)CC1(CC(=O)Nc2ccc3c(c2)OCCCO3)CCCCC1,.,.,.,.,.,.
COc1ccc(NC(=O)Nc2nnc(N3CCCCC3C)s2)cc1OC (stereo unspecified),50,.,.,.,.,.
Cc1cccc(NC2=C(NCCO)C(=O)c3ccccc3C2=O)c1,.,.,.,.,42,.
Nc1cc(OCC(F)(F)F)cc([N+](=O)[O-])c1,.,.,.,.,.,.
O=c1oc2c3c4c(cc2s1)CCCN4CCC3,.,.,.,.,51,.
N#CCSc1nc2c(cc1C#N)CCCCCC2,44,.,.,.,.,.
Cc1ccc(Cn2ncc(C)c2N)o1,.,.,.,.,.,.
Cc1ccc(NC(=O)c2cnccn2)cc1C,.,.,.,.,.,.
Cc1ccc(NC2=C(NC(=O)c3ccccc3)C(=O)c3ccccc3C2=O)cc1Cl,.,.,.,.,61.8,.
SMILES,PME-1 inh,PAD4 FP inh,LYPLA2 inh,Fam108B inh,GSTO1 inh,LYPLA1 inh
CC(=O)NCC(=O)OCN1C(=O)c2ccccc2C1=O,.,.,.,.,36,.
COc1cc(O)ccc1/C=N/NC(=O)c1ccc([N+](=O)[O-])cc1,.,.,.,.,.,.
COc1ccc(CN=Cc2c(O)[nH]c3ccccc23)cc1,.,.,.,.,.,.
O=C1NC(=Nc2cccc(O)c2)S/C1=C\c1cccc([N+](=O)[O-])c1,.,.,.,.,.,.
COCCOC(=O)c1c(C)n(C)c2ccc(OC(=O)N3CCOCC3)cc12,.,.,.,.,.,.
O=C(Cn1cnc2ccccc2c1=O)c1ccccc1,.,.,.,.,.,.
COc1ccc([C@@H]2[C@@H]3C(=O)N(C(C)(C)C)C(=O)[C@@H]3[C@]3(CC(C)C)C(=O)N(c4cccc(F)c4)C(=O)N23)cc1,.,.,.,.,.,.
